# In publication PMC7862700, “An all-to-all approach to the identification of sequence-specific readers for epigenetic DNA modifications on cytosine”:
# Legend:
# Assay in all cases: DAPPL (digital affinity profiling via proximity ligation, sequencing); 10 mM Tris-HCl pH 7.5, 50 mM NaCl, 1 mM DTT, 4% glycerol, room temperature, 30 min; GST-TFs on glutathione beads, 16-mer random dsDNA library, 0.1% formaldehyde crosslink after washing; high values mean tight binding
# [1] = molecular target: T1, FEV (Homo sapiens, UniProt Q99581 1-238); conditions: protein: recombinant; tags: N-terminal GST; dsDNA, one strand shown
# T1 sequence: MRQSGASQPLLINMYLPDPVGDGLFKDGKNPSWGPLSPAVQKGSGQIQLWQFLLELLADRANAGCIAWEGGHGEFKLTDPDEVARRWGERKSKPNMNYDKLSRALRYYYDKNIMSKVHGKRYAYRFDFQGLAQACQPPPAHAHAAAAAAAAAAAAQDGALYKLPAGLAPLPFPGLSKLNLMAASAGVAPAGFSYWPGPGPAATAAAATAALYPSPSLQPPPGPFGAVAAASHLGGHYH
# Outline: (§1)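 After expression in yeast as GST fusions, human transcription factors were bound to glutathione beads, DNA-barcoded and mixed with a tag-only sample. The pools were incubated with 200 nmole of a 16-mer random double-stranded DNA library in Tris/NaCl/DTT/glycerol buffer (30 min, room temperature), washed and crosslinked with 0.1% formaldehyde. Proximity ligation with BsaI/T4 ligase ran for 1 h at 37 °C, before PCR amplification and sequencing on an Illumina NextSeq500. Binding signal is a hexamer's read frequency for a factor divided by its frequency for the tag-only sample.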
# [2] = molecular target: ETV5 (Homo sapiens, UniProt P41161 1-510); conditions: protein: recombinant; tags: N-terminal GST; dsDNA, one strand shown
# Outline: as §1
# [3] = molecular target: HSF1 (Homo sapiens, UniProt Q00613 1-529); conditions: protein: recombinant; tags: N-terminal GST; chain copies: 3; dsDNA, one strand shown
# Outline: as §1
# [4] = molecular target: T2, SPIC (Homo sapiens, UniProt Q8N5J4 1-248); conditions: protein: recombinant; tags: N-terminal GST; dsDNA, one strand shown
# T2 sequence: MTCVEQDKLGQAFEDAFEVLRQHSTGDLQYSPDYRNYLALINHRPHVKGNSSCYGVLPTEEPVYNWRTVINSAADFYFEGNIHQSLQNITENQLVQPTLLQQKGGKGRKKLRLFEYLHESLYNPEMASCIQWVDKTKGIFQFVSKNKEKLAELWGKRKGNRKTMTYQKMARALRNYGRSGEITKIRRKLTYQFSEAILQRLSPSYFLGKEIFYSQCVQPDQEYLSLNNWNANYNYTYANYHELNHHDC
# Outline: as §1
# [5] = molecular target: ELF4 (Homo sapiens, UniProt Q99607 1-663); conditions: protein: recombinant; tags: N-terminal GST; dsDNA, one strand shown
# Outline: as §1
# [6] = molecular target: T3, ELK4 (Homo sapiens, UniProt P28324-2 1-405); conditions: protein: recombinant; tags: N-terminal GST; dsDNA, one strand shown
# T3 sequence: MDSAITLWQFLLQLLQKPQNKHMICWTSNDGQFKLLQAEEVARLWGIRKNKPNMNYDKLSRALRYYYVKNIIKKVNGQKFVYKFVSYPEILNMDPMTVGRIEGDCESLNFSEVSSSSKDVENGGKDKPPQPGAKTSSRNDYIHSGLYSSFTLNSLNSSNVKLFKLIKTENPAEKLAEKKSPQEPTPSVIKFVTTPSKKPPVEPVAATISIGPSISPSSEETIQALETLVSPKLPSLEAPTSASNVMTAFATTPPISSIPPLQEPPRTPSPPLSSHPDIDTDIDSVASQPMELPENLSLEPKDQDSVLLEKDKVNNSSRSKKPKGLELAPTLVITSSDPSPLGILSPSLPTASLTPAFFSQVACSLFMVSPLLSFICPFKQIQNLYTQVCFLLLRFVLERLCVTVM
# Outline: as §1
# [7] = molecular target: T4, ETV2 (Homo sapiens, UniProt O00321 1-342); conditions: protein: recombinant; tags: N-terminal GST; dsDNA, one strand shown
# T4 sequence: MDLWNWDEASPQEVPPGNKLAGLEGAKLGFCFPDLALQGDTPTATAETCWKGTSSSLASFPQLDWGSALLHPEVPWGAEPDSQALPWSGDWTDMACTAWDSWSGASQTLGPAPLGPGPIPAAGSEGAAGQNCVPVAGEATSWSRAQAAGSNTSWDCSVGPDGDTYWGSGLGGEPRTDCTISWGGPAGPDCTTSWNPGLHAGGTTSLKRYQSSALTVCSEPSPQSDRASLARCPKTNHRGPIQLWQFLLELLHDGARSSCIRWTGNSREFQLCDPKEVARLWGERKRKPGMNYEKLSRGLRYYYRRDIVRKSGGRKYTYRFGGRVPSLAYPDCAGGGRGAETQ
# Outline: as §1
# [8] = molecular target: T5, ELF3 (Homo sapiens, UniProt P78545 1-371); conditions: protein: recombinant; tags: N-terminal GST; dsDNA, one strand shown
# T5 sequence: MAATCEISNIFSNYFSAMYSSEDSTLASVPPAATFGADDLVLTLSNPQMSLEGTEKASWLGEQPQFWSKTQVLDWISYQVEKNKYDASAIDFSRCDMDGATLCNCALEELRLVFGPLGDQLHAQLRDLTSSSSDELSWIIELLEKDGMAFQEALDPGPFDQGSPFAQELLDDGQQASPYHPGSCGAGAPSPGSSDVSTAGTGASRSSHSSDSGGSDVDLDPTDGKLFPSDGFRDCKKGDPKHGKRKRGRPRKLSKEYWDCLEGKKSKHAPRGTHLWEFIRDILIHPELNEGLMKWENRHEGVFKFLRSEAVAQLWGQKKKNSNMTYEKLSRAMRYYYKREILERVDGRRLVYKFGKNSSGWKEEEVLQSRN
# Outline: as §1
# [9] = molecular target: CRX (Homo sapiens, UniProt O43186 1-299); conditions: protein: recombinant; tags: N-terminal GST; dsDNA, one strand shown
# Outline: as §1
# [10] = molecular target: ETV1 (Homo sapiens, UniProt P50549 1-477); conditions: protein: recombinant; tags: N-terminal GST; dsDNA, one strand shown
# Outline: as §1
# [11] = molecular target: T6, ERF (Homo sapiens, UniProt P50548 1-548); conditions: protein: recombinant; tags: N-terminal GST; dsDNA, one strand shown
# T6 sequence: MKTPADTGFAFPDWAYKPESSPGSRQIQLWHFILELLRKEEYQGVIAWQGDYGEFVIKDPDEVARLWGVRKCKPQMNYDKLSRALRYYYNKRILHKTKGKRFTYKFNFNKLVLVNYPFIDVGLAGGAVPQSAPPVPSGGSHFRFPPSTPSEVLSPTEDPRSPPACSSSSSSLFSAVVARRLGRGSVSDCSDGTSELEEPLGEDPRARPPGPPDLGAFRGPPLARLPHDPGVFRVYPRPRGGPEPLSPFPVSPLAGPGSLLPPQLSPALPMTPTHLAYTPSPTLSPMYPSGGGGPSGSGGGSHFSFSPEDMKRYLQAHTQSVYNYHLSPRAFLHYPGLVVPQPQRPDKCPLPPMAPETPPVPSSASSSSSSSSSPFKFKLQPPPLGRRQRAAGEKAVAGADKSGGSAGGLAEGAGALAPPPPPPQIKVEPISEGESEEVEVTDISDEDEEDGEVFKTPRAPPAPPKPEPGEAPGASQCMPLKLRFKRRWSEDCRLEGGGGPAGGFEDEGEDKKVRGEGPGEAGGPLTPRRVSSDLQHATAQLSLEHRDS
# Outline: as §1
# [12] = molecular target: T7, ETV3L (Homo sapiens, UniProt Q6ZN32 1-361); conditions: protein: recombinant; tags: N-terminal GST; dsDNA, one strand shown
# T7 sequence: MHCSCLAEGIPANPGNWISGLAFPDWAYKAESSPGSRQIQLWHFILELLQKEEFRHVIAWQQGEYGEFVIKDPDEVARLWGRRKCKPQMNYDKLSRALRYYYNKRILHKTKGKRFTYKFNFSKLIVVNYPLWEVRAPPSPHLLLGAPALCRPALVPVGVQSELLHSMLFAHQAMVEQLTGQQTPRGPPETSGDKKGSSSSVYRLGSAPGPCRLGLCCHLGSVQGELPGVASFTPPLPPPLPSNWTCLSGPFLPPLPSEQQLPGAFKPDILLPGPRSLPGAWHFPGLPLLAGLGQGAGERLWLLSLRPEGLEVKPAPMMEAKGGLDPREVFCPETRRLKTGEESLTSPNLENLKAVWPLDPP
# Outline: as §1
# [13] = molecular target: T8, ETS2 (Homo sapiens, UniProt P15036 1-469); conditions: protein: recombinant; tags: N-terminal GST; dsDNA, one strand shown
# T8 sequence: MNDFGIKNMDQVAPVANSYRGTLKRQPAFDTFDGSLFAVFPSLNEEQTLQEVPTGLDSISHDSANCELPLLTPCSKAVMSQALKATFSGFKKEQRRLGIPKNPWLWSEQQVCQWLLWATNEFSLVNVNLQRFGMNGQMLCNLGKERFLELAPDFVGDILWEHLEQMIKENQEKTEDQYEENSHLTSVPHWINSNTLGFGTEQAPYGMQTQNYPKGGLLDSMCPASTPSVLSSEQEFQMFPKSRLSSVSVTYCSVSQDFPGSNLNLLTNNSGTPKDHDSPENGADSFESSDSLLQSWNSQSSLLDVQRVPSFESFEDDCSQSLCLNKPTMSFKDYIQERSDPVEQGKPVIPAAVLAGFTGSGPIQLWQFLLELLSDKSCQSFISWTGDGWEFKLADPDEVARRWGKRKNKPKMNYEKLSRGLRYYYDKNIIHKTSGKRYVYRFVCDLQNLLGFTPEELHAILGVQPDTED
# Outline: as §1
# [14] = molecular target: T9, SPDEF (Homo sapiens, UniProt O95238 1-335); conditions: protein: recombinant; tags: N-terminal GST; dsDNA, one strand shown
# T9 sequence: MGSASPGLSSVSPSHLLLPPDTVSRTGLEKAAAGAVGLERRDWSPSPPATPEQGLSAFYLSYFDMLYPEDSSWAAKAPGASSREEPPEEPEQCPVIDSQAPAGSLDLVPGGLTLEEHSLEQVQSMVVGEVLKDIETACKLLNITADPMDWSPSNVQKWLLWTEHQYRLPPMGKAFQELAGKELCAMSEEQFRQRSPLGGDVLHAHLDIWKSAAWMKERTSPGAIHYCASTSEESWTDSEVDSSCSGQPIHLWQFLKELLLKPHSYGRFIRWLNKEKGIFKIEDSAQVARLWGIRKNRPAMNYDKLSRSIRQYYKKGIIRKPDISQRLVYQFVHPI
# Outline: as §1
# [15] = molecular target: T10, ETV7 (Homo sapiens, UniProt Q9Y603 1-341); conditions: protein: recombinant; tags: N-terminal GST; dsDNA, one strand shown
# T10 sequence: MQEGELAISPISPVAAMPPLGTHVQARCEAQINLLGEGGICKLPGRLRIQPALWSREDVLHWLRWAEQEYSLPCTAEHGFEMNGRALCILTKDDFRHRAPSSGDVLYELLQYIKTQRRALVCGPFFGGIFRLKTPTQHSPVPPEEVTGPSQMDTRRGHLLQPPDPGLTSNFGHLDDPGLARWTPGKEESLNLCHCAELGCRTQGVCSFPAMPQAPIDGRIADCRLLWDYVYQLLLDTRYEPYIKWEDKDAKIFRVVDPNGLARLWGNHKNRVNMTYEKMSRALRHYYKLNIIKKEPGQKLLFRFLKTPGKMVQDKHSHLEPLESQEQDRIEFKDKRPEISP
# Outline: as §1
# [16] = molecular target: T11, ELF5 (Homo sapiens, UniProt Q9UKW6-2 1-255); conditions: protein: recombinant; tags: N-terminal GST; dsDNA, one strand shown
# T11 sequence: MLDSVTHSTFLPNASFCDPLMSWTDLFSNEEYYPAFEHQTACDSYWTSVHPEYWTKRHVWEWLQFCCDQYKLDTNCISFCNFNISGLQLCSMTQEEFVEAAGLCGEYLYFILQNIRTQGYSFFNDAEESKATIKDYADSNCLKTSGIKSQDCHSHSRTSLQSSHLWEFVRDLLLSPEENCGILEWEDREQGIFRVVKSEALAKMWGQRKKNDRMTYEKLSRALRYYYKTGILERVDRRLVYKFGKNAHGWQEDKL
# Outline: as §1
# [17] = molecular target: T12, ETV3 (Homo sapiens, UniProt P41162-2 1-143); conditions: protein: recombinant; tags: N-terminal GST; dsDNA, one strand shown
# T12 sequence: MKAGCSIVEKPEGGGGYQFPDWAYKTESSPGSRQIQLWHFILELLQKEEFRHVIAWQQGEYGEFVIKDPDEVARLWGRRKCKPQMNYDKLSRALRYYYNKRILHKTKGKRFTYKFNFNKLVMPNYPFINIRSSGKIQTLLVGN
# Outline: as §1
# [18] = molecular target: ETV6 (Homo sapiens, UniProt P41212 1-452); conditions: protein: recombinant; tags: N-terminal GST; dsDNA, one strand shown
# Outline: as §1
# Sequence of ETV5 (P41161 whole entry): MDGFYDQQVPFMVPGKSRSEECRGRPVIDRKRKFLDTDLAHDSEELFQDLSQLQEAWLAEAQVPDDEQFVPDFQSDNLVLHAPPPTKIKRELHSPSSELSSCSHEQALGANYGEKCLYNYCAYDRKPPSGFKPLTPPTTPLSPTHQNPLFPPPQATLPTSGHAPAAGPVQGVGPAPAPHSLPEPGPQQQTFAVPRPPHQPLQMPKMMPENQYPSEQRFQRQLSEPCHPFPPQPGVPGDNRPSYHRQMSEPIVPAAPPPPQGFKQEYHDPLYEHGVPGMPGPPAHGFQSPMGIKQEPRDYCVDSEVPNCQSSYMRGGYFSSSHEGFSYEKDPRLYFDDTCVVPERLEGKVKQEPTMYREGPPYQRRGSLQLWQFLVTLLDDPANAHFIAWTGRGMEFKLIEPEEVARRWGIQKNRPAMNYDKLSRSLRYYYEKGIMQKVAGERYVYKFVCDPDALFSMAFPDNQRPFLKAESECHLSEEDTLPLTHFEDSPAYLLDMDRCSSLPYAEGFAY
# Sequence of ELF4 (Q99607 whole entry): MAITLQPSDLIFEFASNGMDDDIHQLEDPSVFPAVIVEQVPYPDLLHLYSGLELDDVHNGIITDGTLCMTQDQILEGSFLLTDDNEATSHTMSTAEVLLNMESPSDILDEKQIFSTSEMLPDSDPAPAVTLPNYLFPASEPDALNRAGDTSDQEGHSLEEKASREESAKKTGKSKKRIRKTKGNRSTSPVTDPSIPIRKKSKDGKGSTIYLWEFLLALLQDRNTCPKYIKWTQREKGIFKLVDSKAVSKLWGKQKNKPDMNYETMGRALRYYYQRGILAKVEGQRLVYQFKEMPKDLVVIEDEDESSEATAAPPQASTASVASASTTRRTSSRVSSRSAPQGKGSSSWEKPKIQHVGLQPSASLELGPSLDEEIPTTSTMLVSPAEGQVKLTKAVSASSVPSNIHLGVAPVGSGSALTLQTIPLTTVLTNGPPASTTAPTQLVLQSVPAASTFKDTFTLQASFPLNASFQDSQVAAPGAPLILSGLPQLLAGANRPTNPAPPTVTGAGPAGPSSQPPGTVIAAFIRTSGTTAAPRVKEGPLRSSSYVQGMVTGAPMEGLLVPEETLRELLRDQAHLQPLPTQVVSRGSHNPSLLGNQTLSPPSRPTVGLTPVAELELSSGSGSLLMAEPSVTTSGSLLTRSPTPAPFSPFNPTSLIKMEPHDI
# Sequence of ETV1 (P50549 whole entry): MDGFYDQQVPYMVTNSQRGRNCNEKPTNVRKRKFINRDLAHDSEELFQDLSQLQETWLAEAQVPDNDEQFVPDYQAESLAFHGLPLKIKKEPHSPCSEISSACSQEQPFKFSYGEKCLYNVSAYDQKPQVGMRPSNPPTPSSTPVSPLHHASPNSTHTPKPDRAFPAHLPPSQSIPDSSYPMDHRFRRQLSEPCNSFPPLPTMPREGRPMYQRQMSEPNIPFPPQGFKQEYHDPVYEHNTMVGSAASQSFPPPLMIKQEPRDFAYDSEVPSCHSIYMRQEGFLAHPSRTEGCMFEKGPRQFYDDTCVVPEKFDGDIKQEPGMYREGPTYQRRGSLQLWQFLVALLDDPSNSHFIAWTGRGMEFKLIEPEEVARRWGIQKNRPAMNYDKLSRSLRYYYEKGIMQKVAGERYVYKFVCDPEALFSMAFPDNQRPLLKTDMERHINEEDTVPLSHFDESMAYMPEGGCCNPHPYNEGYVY
# Sequence of CRX (O43186 whole entry): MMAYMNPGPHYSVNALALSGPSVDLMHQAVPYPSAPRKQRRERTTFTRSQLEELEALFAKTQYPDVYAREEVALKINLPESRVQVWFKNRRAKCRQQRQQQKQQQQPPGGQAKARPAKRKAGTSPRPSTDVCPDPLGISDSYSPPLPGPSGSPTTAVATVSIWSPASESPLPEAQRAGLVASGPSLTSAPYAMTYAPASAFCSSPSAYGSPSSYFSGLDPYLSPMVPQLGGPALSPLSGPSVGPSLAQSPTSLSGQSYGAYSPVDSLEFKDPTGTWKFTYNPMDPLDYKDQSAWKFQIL
# Sequence of ETV6 (P41212 whole entry): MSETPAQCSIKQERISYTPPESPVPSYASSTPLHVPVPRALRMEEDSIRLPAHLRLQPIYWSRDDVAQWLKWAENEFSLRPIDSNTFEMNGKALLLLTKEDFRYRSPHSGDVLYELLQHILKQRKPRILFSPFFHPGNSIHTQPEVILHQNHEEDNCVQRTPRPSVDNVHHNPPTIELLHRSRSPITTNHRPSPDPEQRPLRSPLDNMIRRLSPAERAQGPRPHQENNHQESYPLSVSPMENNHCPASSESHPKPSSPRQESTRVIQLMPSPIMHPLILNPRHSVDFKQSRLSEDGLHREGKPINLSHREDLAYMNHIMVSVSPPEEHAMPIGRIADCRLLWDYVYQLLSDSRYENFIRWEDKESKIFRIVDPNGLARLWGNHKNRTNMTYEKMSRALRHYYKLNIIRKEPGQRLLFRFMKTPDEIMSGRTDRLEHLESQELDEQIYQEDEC
# Sequence of HSF1 (Q00613 whole entry): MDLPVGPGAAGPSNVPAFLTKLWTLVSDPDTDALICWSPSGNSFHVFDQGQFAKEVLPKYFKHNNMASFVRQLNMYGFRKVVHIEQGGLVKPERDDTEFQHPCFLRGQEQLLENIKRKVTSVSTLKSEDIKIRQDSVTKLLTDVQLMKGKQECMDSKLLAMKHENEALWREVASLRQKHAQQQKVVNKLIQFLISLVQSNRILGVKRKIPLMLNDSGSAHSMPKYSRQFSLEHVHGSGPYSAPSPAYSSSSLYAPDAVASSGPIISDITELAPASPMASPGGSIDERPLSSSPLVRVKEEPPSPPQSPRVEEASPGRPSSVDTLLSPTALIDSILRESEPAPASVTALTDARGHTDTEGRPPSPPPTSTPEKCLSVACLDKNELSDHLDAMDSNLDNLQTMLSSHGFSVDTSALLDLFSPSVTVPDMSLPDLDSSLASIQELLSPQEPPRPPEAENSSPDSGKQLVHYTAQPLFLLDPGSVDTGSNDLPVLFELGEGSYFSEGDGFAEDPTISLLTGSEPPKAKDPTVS
sequence,measurement,setting,value
AAAACG,binding signal,[1],"1.18 fold enrichment (6-mer frequency, TF over GST control)"
same,binding signal,[2],"1.29 fold enrichment (6-mer frequency, TF over GST control)"
same,binding signal,[3],"1.06 fold enrichment (6-mer frequency, TF over GST control)"
same,binding signal,[4],"1.3 fold enrichment (6-mer frequency, TF over GST control)"
same,binding signal,[5],"1.22 fold enrichment (6-mer frequency, TF over GST control)"
same,binding signal,[6],"1.19 fold enrichment (6-mer frequency, TF over GST control)"
same,binding signal,[7],"1.24 fold enrichment (6-mer frequency, TF over GST control)"
same,binding signal,[8],"1.16 fold enrichment (6-mer frequency, TF over GST control)"
same,binding signal,[9],"1.05 fold enrichment (6-mer frequency, TF over GST control)"
same,binding signal,[10],"1.21 fold enrichment (6-mer frequency, TF over GST control)"
same,binding signal,[11],"1.24 fold enrichment (6-mer frequency, TF over GST control)"
same,binding signal,[12],"1.19 fold enrichment (6-mer frequency, TF over GST control)"
same,binding signal,[13],"1.21 fold enrichment (6-mer frequency, TF over GST control)"
same,binding signal,[14],"1.2 fold enrichment (6-mer frequency, TF over GST control)"
same,binding signal,[15],"1.14 fold enrichment (6-mer frequency, TF over GST control)"
same,binding signal,[16],"1.18 fold enrichment (6-mer frequency, TF over GST control)"
same,binding signal,[17],"1.15 fold enrichment (6-mer frequency, TF over GST control)"
same,binding signal,[18],"1.25 fold enrichment (6-mer frequency, TF over GST control)"
